The values that follow come from PubChem BioAssay.

Records with an inconclusive call do not appear. Activity calls are given as the source filed them. Unless noted, no stated cut-off is given here; in the data, active means inhibition above about 80%; inactive means the rest.

Test [1] can be described thus: viability loss in pontine glioma line – cell-based, SU-DIPG-XVII, MIPE5.0, CellTiter-Glo, qHTS, dose response (AID 1347060; cut-off not given, nearly all actives have AC50 up to about 26 µM;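 further: cells exposed to compound for 48 hours before viability readout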). The note with it: CellTiter-Glo ATP luminescence. Background: In ATP-based viability assays light output follows the ATP content of the culture.
Test [2] is described as follows: viability loss in pontine glioma line – cell-based, JHH-DIPG-1, MIPE4.0, CellTiter-Glo, qHTS, dose response (AID 1347062; cut-off not given, nearly all actives have AC50 up to about 27 µM;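 further: cells exposed to compound for two days before readout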). The note with it: JHH-DIPG-1 viability, CellTiter-Glo ATP luminescence.
Test [3] can be described thus: viability loss in pontine glioma line – cell-based, SU-DIPG-XIII, MIPE5.0, CellTiter-Glo, qHTS, dose response (AID 1347064; cut-off not given, nearly all actives have AC50 up to about 23 µM;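 further: cells exposed to compound for 48 hours before the viability read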). The note with it: CellTiter-Glo ATP luminescence.
Test [4] is described as follows: viability loss in pontine glioma line – cell-based, SU-DIPG-XXV, MIPE5.0, CellTiter-Glo, qHTS, dose response (AID 1347065; cut-off not given, nearly all actives have AC50 up to about 26 µM;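 further: cells exposed to compound for 48 hours before ATP readout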). The note with it: CellTiter-Glo ATP luminescence.
A short description of test [5]: growth inhibition of DIPG cells – cell-based, MIPE4.0 library, CellTiter-Glo luminescence, qHTS (AID 1347066; cut-off not given, nearly all actives have AC50 up to about 30 µM;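 further: cells exposed to compound for 48 hours before readout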). The note with it: SU-DIPG-VI viability, CellTiter-Glo ATP luminescence.
A short description of test [6]: viability loss in pontine glioma line – cell-based, SU-DIPG-IV, MIPE4.0, CellTiter-Glo, qHTS, dose response (AID 1347063; cut-off not given, nearly all actives have AC50 up to about 30 µM;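 further: compound exposure lasted 48 hours before the viability readout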). The settings on record: CellTiter-Glo ATP luminescence.
Test [7] in a line: viability loss with induced miR-34 in A549 – imaging, A549 dox-inducible miR-34, nuclei and caspase counts, primary screen (AID 1347080;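 active means compounds whose cell count with miR-34 switched on is under 0.7 times the count with it off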). The note with it: A549 miR-34 inducible, Hoechst nuclei count, 48 h.
Test [8] can be described thus: MELAS cybrid and Rieske KO viability enhancers – cell-based, MELAS cybrids, Rieske KO mouse fibroblasts, CellTiter-Glo, primary screen (AID 1508586;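 active means mean z-score across replicates of 1.96 or higher in either the MELAS or the Rieske mutant cell line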;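 further: z relative to plate mean and SD of compound and empty wells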). The settings on record: low glucose.
Test [9] in a line: growth inhibition, single agent or in combination, cell-based, chromothripsis tumors, cisplatin or BGB combos (AID 1671449).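 Further: cells exposed for 96 hours; 0% = vehicle DMSO and 100% = killing by high DMSO.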 The settings on record: LFS_MB_P medulloblastoma cells.
A short description of test [10]: growth inhibition, single agent and combos, cell-based, chromothripsis tumors, cisplatin or BGB combos (AID 1671450).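 Further: cells exposed to compound for four days; 0% = vehicle DMSO and 100% = cell killing by high DMSO.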 The note with it: HDN33 neuroblastoma cells, stronger effect = higher value.
A short description of test [11]: growth inhibition, single agents and combos, ICB984, cell-based, cisplatin or BGB combos, synergistic combos for chromothripsis tumors (AID 1671451; call rule not given here;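 further: cells exposed for 96 hours before readout; 0% = vehicle DMSO and 100% = killing by high DMSO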). The note with it: ICB984 medulloblastoma cells, drug combinations, stronger effect = higher value.
A short description of test [12]: growth inhibition, single agents and combos, HTB85, cell-based, BGB or cisplatin IC20 combos, synergistic combos for chromothripsis tumors (AID 1671453).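 Further: cells exposed for 96 hours before readout; 0% = vehicle DMSO and 100% = high DMSO killing control.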 The settings on record: HTB85 osteosarcoma cells, drug combinations, stronger effect = higher value.
Test [13] in a line: growth inhibition, MDA-MB-436, cell-based, BGB or cisplatin combos, synergistic combos for chromothripsis tumors (AID 1671458; call rule not given here;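 further: cells exposed for 96 hours; 0% = vehicle DMSO and 100% = killing by high DMSO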). The note with it: MDA-MB-436 breast carcinoma growth inhibition, drug combinations, stronger effect = higher value.
Test [14] in a line: BT084 cell growth, single and combined drugs, ICGC_MB145, cisplatin and BGB IC40 combos (AID 1671461).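 Further: cells exposed to drugs for 96 hours; 0% = vehicle DMSO and 100% = high DMSO full killing control.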 The settings on record: BT084 medulloblastoma cells, drug combinations, stronger effect = higher value.
Test [15] is described as follows: RCMB18 cell growth, single agent and combined, cisplatin and BGB IC40 combos (AID 1671462).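 Further: cells exposed to compound for four days.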 The settings on record: RCMB18 medulloblastoma cells, stronger effect = higher value.
Test [16] is described as follows: CRL1545 cell growth, single agent and combined, cisplatin and BGB IC20 combos (AID 1671464).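 Further: cells exposed to compound for 96 hours before readout; 0% = vehicle DMSO and 100% = high DMSO killing control.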 The settings on record: CRL1545 osteosarcoma cells, stronger effect = higher value.
The mark [17] stands for this setting: measured here: with BGB IC20 combination, at 0.5 µM.
The mark [18] stands for this setting: measured here: with cisplatin IC20 combination, at 0.5 µM.

For orientation: AC50 means the concentration giving half of the maximal activity seen. Regarding `CC/C(=C(/c1ccc(O)cc1)c1ccc(OCCNC)cc1)c1ccccc1`, the AC50 is 2.63 µM (active) in test [1]; 23.5 µM (active) in [2]; 9.34 µM (active) in test [3]; 3.32 µM (active) in [4]; 26.4 µM (active) in [5].

With `CCN1CCC(n2cc(CNc3cc(Cl)c4ncc(C#N)c(Nc5ccc(F)c(Cl)c5)c4c3)nn2)CC1`, the AC50 is 18.6 µM (active) in [1]; 20.9 µM (active) in test [2]; 18.7 µM (active) in [6]; 23.5 µM (active) in test [4]; 16.6 µM (active) in test [5].

For orientation: inhibition means the relative decrease from the control value, in per cent. As for `CN(C)CCN1C(=O)c2cccc3cc(N)cc(c23)C1=O`, the AC50 in [1] is 20.9 µM (active); in test [2] it was 23.5 µM (active); in test [6], 18.7 µM (active); in test [4], 18.6 µM (active). The fold change in test [7] (stronger effect = lower value, cell number ratio, induced over uninduced) is 1.2 (inactive); in [7] (measured here: relative caspase fold change +Dox/-Dox), 0.74. Moreover, the cell count in [7] (measured here: total cells with miR-34 induction, stronger effect = lower value) is 1750; in test [7] (measured here: total cells without miR-34 induction), 1460. Besides, the z-score is -0.14 (inactive) in [8] (MELAS cybrid survival, CellTiter-Glo 48 h, stronger effect = higher value) and -0.182 in [8] (Rieske KO mouse fibroblast survival, CellTiter-Glo 72 h). Also, the inhibition is -4.37% (inactive) in test [9] (at 0.5 µM, stronger effect = higher value); -27.8% in [9] (measured here: combination with BGB IC20, at 0.005 µM); -17.6% in test [9] (measured here: combination with BGB IC40, at 0.005 µM); -30.5% in test [9] (measured here: combination with BGB IC40, at 0.05 µM); -36.3% in [9] (measured here: combination with cisplatin, at 0.5 µM, stronger effect = higher value); 4.24% in [9] (measured here: combination with cisplatin, at 5 µM, stronger effect = higher value). Further, the inhibition in test [10] (BGB combo, at 5 µM) was 41.4%; in test [10] (at 0.5 µM), -23.5% (inactive); in test [10] (cisplatin combo, at 5 µM) it was 48.1%; in [10] (setting [17]) it was -27.7%; in [10] (setting [18]) it was -18.1%; in [10] (single agent, at 5 µM), 62.5%. For the same compound, the inhibition is -11.5% in [11] (BGB IC20 combo, at 0.005 µM); -22.2% in test [11] (BGB IC40 combo, at 0.005 µM); -11.5% in test [11] (BGB IC40 combo, at 0.05 µM); -22.6% (inactive) in test [11] (at 0.5 µM); -15.5% in test [11] (cisplatin combo, at 0.05 µM); -16.6% in test [11] (cisplatin combo, at 0.5 µM). Besides, the inhibition was -25.7% in test [11] (cisplatin combo, at 5 µM); -8.29% in test [11] (measured here: 5 uM single agent, at 5 µM); -12.9% (inactive) in [12] (at 0.5 µM); -26.5% in test [12] (measured here: with BGB IC20, at 0.5 µM); 10.3% in test [12] (measured here: with BGB IC20, at 5 µM); -16.4% in [12] (measured here: with cisplatin IC20, at 0.5 µM). The inhibition in test [12] (measured here: with cisplatin IC20, at 5 µM) is 6%; in test [12] (single agent, at 5 µM), 33.7%; in test [13] (at 0.5 µM), -8.14% (inactive); in test [13] (measured here: BGB combination, at 0.5 µM), -8.98%; in [13] (measured here: BGB combination, at 5 µM), 10.1%; in test [13] (measured here: cisplatin combination, at 0.5 µM), -20.8%. Also, the inhibition was 21.8% in test [13] (measured here: cisplatin combination, at 5 µM); -6.16% (inactive) in test [14] (at 0.5 µM); -21.8% in test [14] (cisplatin combination, at 0.5 µM); -12.3% in test [14] (cisplatin combination, at 5 µM); -42.3% in test [14] (measured here: BGB IC40 combination 0.05 uM, at 0.05 µM); -40.8% in test [14] (single agent, at 5 µM). In addition, the inhibition was -2.53% (inactive) in [15] (at 0.5 µM); -21% in [15] (cisplatin combo, at 5 µM); -28.2% in [15] (measured here: BGB IC40 combination, at 0.05 µM); 2.14% in test [15] (measured here: combination with cisplatin, at 0.5 µM); -32.9% in test [15] (single agent, at 5 µM); -31.5% (inactive) in [16] (at 0.5 µM). Moreover, the inhibition in test [16] (setting [17]) is -17.6%; in [16] (setting [18]), -40.7%; in test [16] (single agent, at 0.05 µM), -14.5%; in test [16] (single agent, at 5 µM), 59.5%.
